# Assay outcomes (PubChem)
# Only some compounds are listed: those with a hit (about 1.9% of all), similar ones and a draw of the others.
# Pf gametocyte: inhibitors of late stage P. falciparum gametocyte viability; P. falciparum stage V gametocytes, ATP luminescence, 24 h; inhibition, % at 10.9 µM; AID 743093; hit rate 0.065% among 150,000;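 active = inhibition above the mean plus 3 SD of compounds within the control limits, set per campaign, cut at about 38% in these data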;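 also: 0% = DMSO wells and 100% = medium only without gametocytes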
# S1P4 ag: human S1P4 receptor agonism. AID 1509. activation, % at 4.98 µM. S1P4-expressing cell line, agonist reporter assay. O95977. hit rate 0.35% among 220,000; in the data active = activation above about 11%;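 also: 0% = DMSO vehicle and 100% = reference agonist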
# Target sequence (O95977 whole entry, looked up): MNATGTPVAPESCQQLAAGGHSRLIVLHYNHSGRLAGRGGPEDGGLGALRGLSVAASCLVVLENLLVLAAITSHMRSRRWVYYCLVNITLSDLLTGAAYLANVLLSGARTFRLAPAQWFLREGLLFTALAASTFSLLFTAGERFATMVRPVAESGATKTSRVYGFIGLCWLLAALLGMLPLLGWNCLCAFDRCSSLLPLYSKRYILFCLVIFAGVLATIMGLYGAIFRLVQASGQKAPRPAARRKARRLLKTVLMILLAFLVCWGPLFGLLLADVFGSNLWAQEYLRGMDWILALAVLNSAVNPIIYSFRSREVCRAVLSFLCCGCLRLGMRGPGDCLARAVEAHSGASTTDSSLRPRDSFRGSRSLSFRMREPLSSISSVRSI
# S1P3 antag: blocks the human S1P3 receptor; Q99500; CHO S1P3 NFAT-BLA reporter, FRET fluorescence, antagonist mode; inhibition, % at 4.98 µM; hit rate 0.27% among 170,000;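 active = inhibition above the plate cutoff, the mean inhibition of test wells on that plate plus 3 SD, cut at about 28% in these data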;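 also: cells challenged with S1P at its EC80 of 0.8 µM; blue over green emission ratio from cleaved BLA substrate after 4 h stimulation; 0% = S1P-stimulated wells and 100% = unstimulated DMSO-only wells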
# S1P4 antag: antagonists of human S1P4 receptor | O95977 | S1P4-expressing cells, antagonist mode, reporter read-out | inhibition, % at 4.98 µM | hit rate 0.26% among 220,000 | AID 1510; in the data active = inhibition above about 29%;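 also: 0% = wells stimulated with agonist and 100% = vehicle wells without agonist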
# PGE2 EP2 inh: EP2 receptor (human) inhibition; P43116; C6 glioma cells expressing human EP2, cAMP TR-FRET; cells stimulated with saturating PGE2; inhibition, % at 25 µM; hit rate 0.52% among 260,000;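 active = percent inhibition above 40 after rounding to a whole number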;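 also: rat C6 glioma host cells with rolipram phosphodiesterase inhibitor present; the protocol text gives 20 µM as final concentration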
# EP2 modulator: EP2 receptor (human) modulation; P43116; EP2-expressing cells, cAMP HTRF FRET, PGE2 co-stimulation; induction, % at 25 µM; hit rate 0.83% among 260,000; AID 940;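 active = compounds whose cAMP rise, as percent of the full-agonist control response, exceeds 60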;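 also: rat C6 glioma line stably carrying human EP2 under a CMV promoter; the protocol text gives 20 µM as final concentration; 100% = response of wells given 1 µM PGE2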
# EP2 cAMP induct: EP2 receptor cAMP induction, counter-screens negative; shares compounds with EP2 modulator; C6 glioma EP2 cells, cAMP HTRF induction; plus low (about EC15) PGE2 agonist; calls only at 20 µM (by protocol); hit rate 47% among 1,300;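 active = cAMP induction above 50% in the main assay while under 30% in all four parallel counter assays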;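 also: rat C6 glioma cells stably expressing human EP2 receptor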
# Active calls of the source: *; i = inactive; x = not tested or not shown; + = active, no number; ! = not confirmed by another sample.
SMILES,Pf gametocyte,S1P4 ag,S1P3 antag,S1P4 antag,PGE2 EP2 inh,EP2 modulator,EP2 cAMP induct
CC(C)n1cc(C(=O)N2C[C@H](C(=O)O)[C@@H](c3ccc(F)cc3)C2)cn1,x,x,x,x,8,2,x
COc1ccc(S(=O)(=O)N2CCN(c3c(C)cc(C)cc3C)CC2)cc1OC,x,x,x,x,11,-95,x
C/C=C/Cn1c(SCc2ccc(C)cc2)nc2c1c(=O)[nH]c(=O)n2C,-11,3,-21,-8,16,86*!,+
COc1ccc2nc3sc(C(=O)NCc4ccco4)c(N)c3cc2c1,x,x,x,x,21,-65,x
O=C(c1nccc2ccccc12)N1CCC(Cn2nc(-c3cccs3)ccc2=O)CC1,x,x,x,x,x,-8,x
CC(C)Sc1nc2c(c(=O)[nH]c(=O)n2C)n1CC(O)COc1cccc2ccccc12 (stereo not drawn),x,x,x,x,10,46,x
COc1ccc(Cc2n[nH]c(=S)n2Cc2ccccc2)cc1Cl,x,0,6,6,2,53,i
COC(=O)c1c(NC(=O)CSc2nnc(-c3cccnc3)n2Cc2ccco2)sc(C)c1C,6,2,6,-37,7,55,i
COCCn1c(SC(C(=O)Nc2cc(C)ccc2OC)c2ccccc2)nnc1-c1ccc(Cl)cc1 (stereo not drawn),2,0,11,-6,8,55,i
Cc1cc(/C=c2\sc3nc4ccccc4n3c2=O)c(C)n1-c1ccc(C(=O)O)cc1,22,0,1,-10,32,-46,x
CCN=C1S/C(=C\c2ccc(O)c(OCC)c2)C(=O)N1CC,-34,1,7,-20,8,81*,i
CCOc1ccc(C(C)=O)cc1CC(C(N)=O)C(N)=O,x,-2,x,-1,x,69*,i
Cc1cccnc1C1(O)CCN(C(=O)Cc2nn(C(C)C)c(=O)c3ccccc23)CC1,x,x,x,x,x,-8,x
O=C(NCc1ccc(F)cc1)c1ccccc1OCc1ccccc1,6,1,-2,-13,3,81*,+
CCOC(=O)CCN(Cc1sccc1C)S(=O)(=O)c1ccc(F)cc1,x,0,x,14,2,81*,i
Cn1c(=O)[nH]c(=O)c2c1nc(CN1CCN(c3cccc(Cl)c3)CC1)n2CCCc1ccccc1,x,0,2,-15,6,70*,+
O=[N+]([O-])c1c(Nc2ccccc2)ccc2nonc12,x,-3,x,-15,2,2,x
Cc1nc2c(c(=O)[nH]1)CN(Cc1ccc(N3CCCCC3)cc1)CC2,x,x,x,x,7,-27,x
CCOC(=O)C(NC(=O)CC)(Nc1ccccc1)C(F)(F)F (stereo not drawn),-3,1,-12,7,10,46,x
Cc1sc2ncnc(N(C)Cc3cccs3)c2c1C,-7,0,x,-1,14,52,+
CC1CCN(C(C)C(=O)Nc2ccccc2-c2ccccc2)CC1 (stereo not drawn),-22,-1,x,-10,3,82*,+
COc1ccc(-c2cc(C(F)(F)F)n3nc(C(=O)N(C)Cc4ccccc4)cc3n2)cc1OC,7,1,1,1,5,58,i
CCn1c2ccc(Cl)cc2c2nc3ccccc3nc21,-32,1,x,-1,7,55,+
Cc1cc(O)c(C=O)c2c1C(=O)Oc1c(COC(=O)/C=C/C(=O)O)c(O)c(C(=O)O)c(C)c1O2,x,x,x,x,9,63*,+
Cc1cccc(C)c1NC(=O)CSc1nc2ccccc2c(=O)n1CC1CCCO1 (stereo not drawn),x,x,x,x,9,-51,x
SMILES,Pf gametocyte,S1P4 ag,S1P3 antag,S1P4 antag,PGE2 EP2 inh,EP2 modulator,EP2 cAMP induct
Cc1noc(C)c1COC(=O)C(c1ccccc1)c1ccccc1,x,1,-5,-14,5,75*,i
CCS(=O)(=O)Nc1ccc(-c2cc(-c3ccccc3)c3cc(C)ccc3n2)cc1,-25,0,-2,18,5,30,x
COc1ccccc1C(CC(=O)c1ccccc1)CC(=O)c1ccccc1,3,0,-18,1,5,67*,+
CC(C)(C)c1ncc(C(=O)N2CC(CN3CCOCC3)c3ccccc32)cn1 (stereo not drawn),x,x,x,x,8,-4,x
CC(C)NC(=O)c1ccc2c(c1)N(Cc1c(F)cccc1Cl)C(=O)C(C)(C)O2,x,x,x,x,6,8,x
CCOc1ccc(OCC)c(NC(=O)CSc2nnc3c(C)cc4ccc(C)cc4n23)c1,x,x,x,x,17,7,x
COc1ccc2c(c1)Cc1sc(NC(=O)c3ccccc3F)nc1-2,x,x,x,x,11,-41,x
COC(=O)c1sc2nc(-c3ccccc3)c3c(c2c1N)CCCC3,1,0,x,-16,13,73*,i
